Laboratory results: PubChem BioAssay (Tox21)
Values joined by “and” are separate entries in the source; they are usually repeats but may differ in a detail not shown here. Identical values can stand only once. Inconclusive results are not listed. Where a call stands in place of a potency, no number is given. Some structures have more than one record in an assay (separate samples or runs), and their calls can disagree. Active and inactive are the calls of the source. The call rests on the fitted dose curve; in most records, active means well fitted cell-killing curve with a large enough effect in the repeat runs; inconclusive means weak or mixed curves, or effect the other way; inactive means no such curve, though single readings can be large or run the other way.

experiment: qHTS assay for identifying genotoxic compounds that show differential cytotoxicity against isogenic chicken DT40 cell lines with known DNA damage response pathways - Rev3 mutant cell line (AID 743014); settings: chicken DT40 Rev3-/- viability, CellTiter-Glo, 40 h; series mostly up to 68.4 µM; further: nearly all actives have a fitted effect of over 55% in size
Description: National Center for Advancing Translational Sciences [NCATS]
NIH Chemical Genomics Center [NCGC]
U.S. Environmental Protection Agency [EPA]
National Institutes of Environmental Health Sciences [NIEHS]
National Toxicology Program [NTP]
U.S. Food and Drug Administration [FDA]
DNA repair pathways play a critical role in cellular homeostasis by repairing DNA damage induced by endogenous processes and xenobiotics. Isogenic chicken DT40 cell lines deficient in different DNA repair pathways can be used to identify genotoxic compounds and aid in characterizing the nature of the DNA damage induced. Two DNA repair-deficient cell lines with disrupted genes, Rad54/Ku70 or Rev3, were used to screen the Tox21 10K compound library. Possible genotoxicity was based on the presence of a significant increase in cytotoxicity in one or more of the DNA repair-deficient cell lines compared to that observed in the parental DNA repair-proficient cell line. CellTiter Glo viability assay (Promega, Madison, WI) was used to measure cell viability in these cells after compound treatment. This assay includes the data from the Rev3 mutant cell line.
Tox21 Assay Protocol Summary:
300 DT40 mutant cells in 5 uL/well were dispensed into white, solid-bottom 1536-well plates using a Multidrop Combi (ThermoFisher Scientific, Waltham, MA) dispenser. After the assay plates were incubated at 37 C/5% CO2 for approximately 0.5 hour, 23 nL of compounds dissolved in DMSO, positive controls or DMSO only was transferred into the assay plate by a pintool work station (Kalypsys, San Diego, CA). The assay plates were incubated at 37 C/5% CO2 for 40 hours. After 5 uL per well of CellTiter-Glo reagent was added into each well of the assay plates, the plates were incubated for 30 min at room temperature and the luminescence intensity of the plates was measured using a ViewLux (PerkinElmer, Shelton, CT) plate reader.
Potency means the concentration at half of the fitted maximal effect.

| SMILES | Potency |
| --- | --- |
| c1ccc2scnc2c1 | inactive |
| CCc1cccc(C)c1N | inactive |
| O=C(O)c1cc(=O)c2c(OCC(O)COc3cccc4oc(C(=O)O)cc(=O)c34)cccc2o1 | inactive |
| c1c[nH]cn1 | inactive |
| O=[N+]([O-])c1ccc(/C=C/c2ccc([N+](=O)[O-])cc2S(=O)(=O)O)c(S(=O)(=O)O)c1 | inactive |
| CC(C)CC(=O)CC(C)C | inactive |
| CC1=CC(=O)NS(=O)(=O)O1 | inactive |
| Cc1cccc(O)c1 | inactive |
| O=C(O)c1ccccc1C(c1ccc(O)cc1)c1ccc(O)cc1 | inactive |
| CCCCOC(=O)COc1ccc(Cl)cc1Cl | inactive |
| CCc1ccc(CCOc2ccc(CC3SC(=O)NC3=O)cc2)nc1 (stereo not given) | inactive and 68.6 µM (active) |
| CCCSc1ccc2nc(NC(=O)OC)[nH]c2c1 | 359 nM (active) and 969 nM (active) |
| CCCCN(CCCC)CCCC | inactive |
| CC(c1cc2ccccc2s1)N(O)C(N)=O (stereo not given) | inactive |
| COCCCOc1ccnc(CS(=O)c2nc3ccccc3[nH]2)c1C (stereo not given) | 29.8 µM (active) and 24.2 µM (active) |
| COS(C)(=O)=O | inactive |
| CC(C)(C)[C@@H](O)[C@@H](Cc1ccc(Cl)cc1)n1cncn1 | 30.6 µM (active) |
| C=C(C)C(=O)OCCOCCOCCOC(=O)C(=C)C | inactive |
| OCCOCCOCCO | inactive |
| CC1CCC2CC1C2(C)C (stereo not given) | inactive |

| SMILES | Potency |
| --- | --- |
| O=C(O)c1ccc2c(c1)C(=O)OC2=O | inactive |
| FC(F)(F)c1ccc(Cl)c(Cl)c1 | inactive |
| COc1cc(Cc2cnc(N)nc2N)cc(OC)c1OC | inactive |
| Cc1ccc2oc(=O)ccc2c1 | inactive |
| C=C(C)C(=O)O[C@H]1C[C@@H]2CC[C@@]1(C)C2(C)C | inactive |
| Cc1occc(=O)c1O | inactive |
| CCN(CC)CCCC(C)Nc1ccnc2cc(Cl)ccc12 (stereo not given) | 13.3 µM (active) and 2.66 µM (active) |
| N[C@@H](Cc1cc(I)c(Oc2cc(I)c(O)c(I)c2)c(I)c1)C(=O)O | inactive |
| CCCCCC(N)=O | inactive |
| CC1=C(C)S(=O)(=O)CCS1(=O)=O | 68.6 µM (active) |
| O=c1[nH]c(=O)n([C@H]2CCCO2)cc1F | inactive |
| O=c1[nH]nnc2ccccc12 | inactive |
| O=C(O)c1cc(C(=O)O)cc(S(=O)(=O)O)c1 | inactive |
| COc1ccc(NC(C)=O)cc1N | inactive |
| CC(O)COCC(C)O (stereo not given) | inactive |
| O=C(Oc1ccccc1)c1ccccc1 | inactive |
| CCCCCC/C(C=O)=C\c1ccccc1 | inactive |
| OC[C@H]1O[C@@](CO)(O[C@H]2O[C@H](CO)[C@@H](O)[C@H](O)[C@H]2O)[C@@H](O)[C@@H]1O | inactive |
| O=C(O)c1ccc(C(=O)O)cc1 | inactive |
| Nc1ccccc1[N+](=O)[O-] | inactive |
